Several values for one entry are separate records, joined by “and”; a condition that tells them apart may be missing. Equal entries are not always repeated. Where a structure was tested more than once in an assay, its records may differ in their call. Activity calls are given as the source filed them. Unless noted, the call rests on the fitted dose curve; in most records, active means well fitted curve in the direction sought with a large enough effect in the repeat runs; inconclusive means weak or mixed curves; inactive means no such curve, though single readings can be large; an effect the other way counts as inactive or inconclusive.
Experiments:
[1] = qHTS assay to identify small molecule antagonists of the thyroid receptor (TR) signaling pathway - cell viability counter screen (AID 743064); further: nearly all actives have a fitted effect of over 50% in size; further: potency means the concentration at half of the fitted maximal effect
How it was run: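 In-well cytotoxicity read by CellTiter-Fluor (30 min, 37 C) following 23.5 h exposure of GH3 cells bearing a TRE-luciferase sensor. Compounds were added alongside 1 nM (final) T3 to drive TR transactivation.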

[2] = qHTS assay to identify small molecule antagonists of the thyroid receptor (TR) signaling pathway (AID 743065); further: nearly all actives have a fitted effect of over 55% in size; further: potency means the concentration at half of the fitted maximal effect
How it was run: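 Antagonism measured as loss of luciferase signal in GH3 cells stably carrying a TRE-luciferase reporter, co-treated with compound and T3 (1 nM final) for 23.5 h at 37 C. Viability was read in the same well by CellTiter-Fluor.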

[3] = system: thyroid hormone receptor (rat, GH3 cells); test: qHTS assay to identify small molecule agonists of the thyroid receptor (TR) signaling pathway (AID 743066; calls by dose curve; further: on the % scale 0 is the no-effect control and ±100 the full control effect)
[4] = qHTS assay to identify small molecule antagonists of the estrogen receptor alpha (ER-alpha) signaling pathway - cell viability counter screen (AID 743074; calls by dose curve;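 further: HEK293 cells carrying ER-alpha-UAS-bla reporter stimulated with 17beta-estradiol; on the % scale 0 is the no-effect control and ±100 the full control effect; nearly all actives have a fitted effect of over 45% in size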)
[5] = qHTS assay to identify small molecule antagonists of the estrogen receptor alpha (ER-alpha) signaling pathway using the BG1 cell line - cell viability counter screen (AID 743081);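 further: compound given together with 17beta-estradiol as the ER stimulus; nearly all actives have a fitted effect of over 45% in size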; further: potency means the concentration at half of the fitted maximal effect; on activity change, negative = cytotoxicity: series mostly up to about 70 µM; on the % scale 0 is the no-effect control and ±100 the full control effect
Aromatase (Homo sapiens) = Aromatase (Homo sapiens) (UniProt P11511); test: qHTS assay to identify aromatase inhibitors (AID 743083); further: nearly all actives have a fitted effect of over 55% in size; further: potency means the concentration at half of the fitted maximal effect
Aromatase (Homo sapiens), sequence (P11511 whole entry, looked up): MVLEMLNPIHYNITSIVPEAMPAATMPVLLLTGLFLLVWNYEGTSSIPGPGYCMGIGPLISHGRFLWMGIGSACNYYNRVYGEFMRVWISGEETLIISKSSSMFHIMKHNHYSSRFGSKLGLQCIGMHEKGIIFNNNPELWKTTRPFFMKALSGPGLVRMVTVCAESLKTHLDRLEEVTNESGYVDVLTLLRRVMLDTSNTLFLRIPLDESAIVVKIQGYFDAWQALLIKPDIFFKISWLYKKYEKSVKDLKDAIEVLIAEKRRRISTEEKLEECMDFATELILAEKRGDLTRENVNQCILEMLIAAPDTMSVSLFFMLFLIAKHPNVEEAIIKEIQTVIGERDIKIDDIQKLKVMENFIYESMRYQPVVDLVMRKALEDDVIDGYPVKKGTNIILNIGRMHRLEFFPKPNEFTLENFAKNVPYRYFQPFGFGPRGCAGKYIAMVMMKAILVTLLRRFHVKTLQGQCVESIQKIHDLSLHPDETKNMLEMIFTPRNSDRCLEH

[6] = target: Estrogen receptor (Homo sapiens) (UniProt P03372); test: qHTS assay to identify small molecule agonists of the estrogen receptor alpha (ER-alpha) signaling pathway (AID 743075; calls by dose curve;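 further: HEK293 GripTite cells with ER-alpha and UAS-driven beta-lactamase reporter; on the % scale 0 is the no-effect control and ±100 the full control effect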)
Estrogen receptor (Homo sapiens), sequence (P03372 whole entry, looked up): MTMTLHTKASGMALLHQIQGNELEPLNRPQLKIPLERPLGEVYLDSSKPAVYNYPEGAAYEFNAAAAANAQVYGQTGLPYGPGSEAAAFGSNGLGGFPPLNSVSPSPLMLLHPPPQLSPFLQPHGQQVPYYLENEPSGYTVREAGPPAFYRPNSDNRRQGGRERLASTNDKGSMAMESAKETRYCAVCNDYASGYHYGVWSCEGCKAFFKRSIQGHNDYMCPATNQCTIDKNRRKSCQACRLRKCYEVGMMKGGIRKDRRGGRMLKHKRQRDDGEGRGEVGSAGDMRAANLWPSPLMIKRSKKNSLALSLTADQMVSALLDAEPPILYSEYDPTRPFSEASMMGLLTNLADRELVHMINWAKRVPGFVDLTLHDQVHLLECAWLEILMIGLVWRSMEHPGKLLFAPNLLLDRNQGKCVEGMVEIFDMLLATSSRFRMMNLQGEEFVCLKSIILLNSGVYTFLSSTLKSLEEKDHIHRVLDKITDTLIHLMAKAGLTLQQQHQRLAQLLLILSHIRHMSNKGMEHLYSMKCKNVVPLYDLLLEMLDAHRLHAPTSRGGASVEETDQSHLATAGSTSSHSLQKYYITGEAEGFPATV

[7] = target: Estrogen receptor (Homo sapiens) (UniProt P03372); test: qHTS assay to identify small molecule agonists of the estrogen receptor alpha (ER-alpha) signaling pathway using the BG1 cell line (AID 743079); further: nearly all actives have a fitted effect of over 20% in size; further: potency means the concentration at half of the fitted maximal effect; on activation: on the % scale 0 is the no-effect control and ±100 the full control effect
[8] = qHTS assay to identify small molecule antagonists of the estrogen receptor alpha (ER-alpha) signaling pathway using the BG1 cell line (AID 743080; calls by dose curve;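 further: BG1 cells stimulated with 17beta-estradiol alongside compound; nearly all actives have a fitted effect of over 25% in size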; further: potency means the concentration at half of the fitted maximal effect)
How it was run: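 BG1-Luc-4E2 cells (endogenous full-length ER-alpha, stable 4×ERE-luciferase) were starved 5 days in phenol-red-free medium with 10% charcoal-stripped FBS, plated 24 h, then given compound plus 17beta-estradiol for 21.5 h at 37 C; ONE-Glo luminescence read after 30 min.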

[9] = target: Estrogen receptor (Homo sapiens) (UniProt P03372); test: qHTS assay to identify small molecule antagonists of the estrogen receptor alpha (ER-alpha) signaling pathway (AID 743069; active means well fitted curve in the direction sought with a large enough effect in the signal ratio in the repeat runs, not every such curve was filed as active; inconclusive means weak or mixed curves, or effect the other way; inactive means no such curve, though single readings can be large or run the other way; the % refers to the signal ratio; further: potency means the concentration at half of the fitted maximal effect)
How it was run: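 Antagonist mode: compounds in DMSO were co-added with 17beta-estradiol to ER-alpha-bla HEK293 cells (2% charcoal-stripped serum) and left 18 h at 37C. Reporter inhibition was measured as FRET fluorescence after 2 h LiveBLAzer substrate at room temperature.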

O=C(O)c1ccncc1
inactive: Potency [1] | Potency [2] | outcome [3] | outcome [4] | Potency [5] | Potency (Aromatase (Homo sapiens))

Cc1cc(SC2=C(O)C[C@@](CCc3ccc(N)cc3)(C(C)C)OC2=O)c(C(C)(C)C)cc1CO
inactive: Potency [1] | Potency [2] | outcome [3] | outcome [4] | Potency [5] | Potency (Aromatase (Homo sapiens))

C=CC(C)(O)CC/C=C(/C)CCC=C(C)C (stereo not given)
inactive: Potency [1] | Potency [2] | outcome [3] | outcome [4] | Potency [5]

CC(C)CCCCCCCOC(=O)c1ccc(C(=O)OCCCCCCCC(C)C)c(C(=O)OCCCCCCCC(C)C)c1
inactive: Potency [1] | Potency [2] | outcome [3] | outcome [4] | Potency [5] | Potency (Aromatase (Homo sapiens))

FC1(F)C(F)(F)C(F)(F)C2(F)C(F)(C1(F)F)C(F)(F)C(F)(F)C1(F)C(F)(F)C(F)(F)C(F)(F)C(F)(F)C12F (stereo not given)
inactive: Potency [1] | Potency [2] | outcome [3] | outcome [4] | Potency [5] | Potency (Aromatase (Homo sapiens))

CCOCCn1c(N2CCCN(C)CC2)nc2ccccc21
inactive: Potency [1] | Potency [2] | outcome [3] | Potency [5]

CCOc1ccccc1O
inactive: Potency [1] | Potency [2] | outcome [3] | outcome [4] | Potency [5] | Potency (Aromatase (Homo sapiens))

Cc1c(Cl)cccc1[N+](=O)[O-]
inactive: Potency [1] | Potency [2] | outcome [3] | outcome [4] | Potency [5] | Potency (Aromatase (Homo sapiens))

O=[N+]([O-])c1ccccc1CCO
inactive: Potency [1] | Potency [2] | outcome [3] | outcome [4] | Potency [5] | Potency (Aromatase (Homo sapiens))

C=CC(C)CCC=C(C)C (stereo not given)
inactive: Potency [1] | Potency [2] | outcome [3] | outcome [4] | Potency [5] | Potency (Aromatase (Homo sapiens))

CC1=CC(=C(c2ccc(N)cc2)c2ccc(N)cc2)C=CC1=N
inactive: activation [3] -3.23% [at 8.08 µM] | Potency [6] | activation [7] 1.34% [at 8.47 µM] | activity change, negative = inhibition [8] -25% [at 8.47 µM] | activity change, negative = cytotoxicity [5] -20.8% [at 8.47 µM]
active: Potency [1] 13.3 µM | Potency [2] 10.6 µM | Potency [5] 11.9 µM | Potency (Aromatase (Homo sapiens)) 8.41 µM

COc1ccc(CN(CCN(C)C)c2ncccn2)cc1
inactive: Potency [1] | Potency [2] | outcome [3] | outcome [4] | Potency [5] | Potency (Aromatase (Homo sapiens))

O=C(O)CNc1ccccc1
inactive: Potency [1] | Potency [2] | outcome [3] | outcome [4] | Potency [5] | Potency (Aromatase (Homo sapiens))

c1ccc(CCNc2nc(-c3ccccc3)cs2)cc1
active: Potency [7] 0.944 µM
inactive: Potency [1] | Potency [2] | outcome [3] | Potency [6] | Potency [5] | Potency (Aromatase (Homo sapiens))

CC(CN=Cc1ccccc1O)N=Cc1ccccc1O (stereo not given)
inactive: Potency [1] | Potency [2] | outcome [3] | outcome [4] | Potency [5] | Potency (Aromatase (Homo sapiens))

Sc1nc(S)nc(S)n1
inactive: Potency [1] | Potency [2] | outcome [3] | outcome [4] | Potency [5] | Potency (Aromatase (Homo sapiens))

CC(=O)OCC(=O)[C@@]1(O)CC[C@H]2[C@@H]3CCC4=CC(=O)C=C[C@]4(C)[C@@]3(F)[C@@H](O)C[C@@]21C
inactive: Potency [1] | Potency [2] | outcome [3] | outcome [4] | Potency [5] | Potency (Aromatase (Homo sapiens))

C=C[Si](OCC)(OCC)OCC
inactive: Potency [1] | Potency [2] | outcome [3] | outcome [4] | Potency [5] | Potency (Aromatase (Homo sapiens))

C=C(C)C(=O)OCCCCCCCCCCOC(=O)C(=C)C
inactive: Potency [1] | Potency [2] | outcome [3] | outcome [4] | Potency [5] | Potency (Aromatase (Homo sapiens))

O=C1c2ccccc2C(=O)c2c1ccc(O)c2O
inactive: Potency [1] | Potency [2] | outcome [3] | outcome [4] | Potency [5] | Potency (Aromatase (Homo sapiens))

CC(=O)Nc1ccn(C2COC(COC(=O)c3ccccc3)O2)c(=O)n1 (stereo not given)
inactive: Potency [1] | outcome [3] | Potency [5]
active: Potency [2] 16.8 µM

CS(C)=O
inactive: Potency [1] | Potency [2] | outcome [3] | outcome [4] | Potency [5] | Potency (Aromatase (Homo sapiens))

O=C(NC1CCN(CCc2c[nH]c3ccccc23)CC1)c1ccccc1
inactive: outcome [3] | outcome [4] | Potency (Aromatase (Homo sapiens))
active: Potency [1] 26.6 µM | Potency [2] 26.6 µM

CCc1c(C)[nH]c2c1C(=O)C(CN1CCOCC1)CC2 (stereo not given)
inactive: Potency [1] | Potency [2] | outcome [3] | outcome [4] | Potency [5]

C=CC(O)CCCCC (stereo not given)
inactive: Potency [1] | Potency [2] | outcome [3] | outcome [4] | Potency [5] | Potency (Aromatase (Homo sapiens))

C=C[Si]1(C)O[Si](C)(C=C)O[Si](C)(C=C)O[Si](C)(C=C)O1 (stereo not given)
inactive: Potency [1] | Potency [2] | outcome [3] | outcome [4] | Potency [5] | Potency (Aromatase (Homo sapiens))

CC(=O)Nc1ccccc1O
inactive: Potency [1] | Potency [2] | outcome [3] | outcome [4] | Potency [5] | Potency (Aromatase (Homo sapiens))

CC(C)(O)C(=O)O
inactive: Potency [1] | Potency [2] | outcome [3] | outcome [4] | Potency [5]

COC(=O)C(C)(C)C
inactive: Potency [1] | Potency [2] | outcome [3] | outcome [4] | Potency [5] | Potency (Aromatase (Homo sapiens))

CC(C)Cc1nccs1
inactive: Potency [1] | Potency [2] | outcome [3] | outcome [4] | Potency [5] | Potency (Aromatase (Homo sapiens))

c1ccc(CN(Cc2ccccc2)Cc2ccccc2)cc1
inactive: Potency [1] | Potency [2] | outcome [3] | outcome [4] | Potency [5] | Potency (Aromatase (Homo sapiens))

CC(=O)S[C@H](C(=O)N[C@H]1Cc2ccccc2[C@H]2CCC[C@@H](C(=O)O)N2C1=O)C(C)C
inactive: Potency [1] | Potency [2] | outcome [3] | outcome [4] | Potency [5] | Potency (Aromatase (Homo sapiens))

CCC(=O)O[C@@H]1C[C@H]2CC[C@]1(C)C2(C)C
inactive: Potency [1] | Potency [2] | outcome [3] | outcome [4] | Potency [5] | Potency (Aromatase (Homo sapiens))

Nc1nc(Cl)nc2c1ncn2[C@H]1C[C@H](O)[C@@H](CO)O1
inactive: outcome [3] | outcome [4] | Potency [5] | Potency (Aromatase (Homo sapiens))
active: Potency [1] 422 nM and 136 nM | Potency [2] 298 nM and 48.2 nM

Cc1c(-c2cccnc2)c2ccccc2n1CCCCC(=O)O
active: Potency (Aromatase (Homo sapiens)) 43.3 µM
inactive: Potency [1] | Potency [2] | outcome [3] | outcome [4] | Potency [5]

CC(C(=O)O)c1ccc2c(c1)Cc1cccnc1O2 (stereo not given)
inactive: Potency [1] | Potency [2] | outcome [3] | outcome [4] | Potency [5] | Potency (Aromatase (Homo sapiens))

Cc1ccc(S(=O)(=O)NC(=O)NC2CCCC2)cc1
inactive: Potency [1] | Potency [2] | outcome [3] | outcome [4] | Potency [5] | Potency (Aromatase (Homo sapiens))

O=[N+]([O-])c1ccc(Cl)cc1Cl
inactive: Potency [1] | Potency [2] | outcome [3] | Potency [5] | Potency (Aromatase (Homo sapiens))

CC(C)C[C@H](NC(=O)[C@H](Cc1ccccc1)NC(=O)c1cnccn1)B(O)O
inactive: outcome [4]
active: Potency [1] 18.8 nM and 11.9 nM | Potency [2] 23.7 nM and 16.8 nM | Potency [9] 0.0674 µM [inconclusive] | Potency [8] 66.8 nM and 53.1 nM | Potency [5] 1.06 µM and 668 nM | Potency (Aromatase (Homo sapiens)) 21.1 nM and 15 nM
